This is an account of results in PubChem BioAssay (Tox21).

Where “and” joins values, the source holds several entries; their conditions need not be identical. Identical values can stand only once. Records with an inconclusive call do not appear. Calls of active or inactive are those of the source. Unless noted, calls come from the whole dose curve; as a rule, active = well fitted curve in the direction sought with a large enough effect in the repeat runs; inconclusive = weak or mixed curves; inactive = no such curve, though single readings can be large; an effect the other way counts as inactive or inconclusive.

The nature of assay [1]: A CellTox Green Cytotoxicity Assay to monitor cytotoxicity in HepG2 cells - 8 hour (AID 1224890). Note: nearly all actives have a fitted effect of over 45% in size. A digest of the protocol:
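HepG2, 600 cells/well premixed w/ CellTox Green; 5 h settle, 37 C/5% CO2; pintool cpd add (DMSO); 37 C, 40 h; fluorescence read at 0, 8, 16, 24, 32, 40 h.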

Assay [2] is described as follows: qHTS assay to identify small molecule antagonists of the estrogen receptor alpha (ER-alpha) signaling pathway using the BG1 cell line in the presence of 0.1 nM 17-beta-estradiol - cell viability counter screen (AID 1259241). Note: nearly all actives have a fitted effect of over 40% in size. In short, it runs like this: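 Cells were plated and left 24 hr, compounds in DMSO were pinned in, 17beta-estradiol was added to 0.1 nM final, and after 22 hr CellTiter-Fluor reagent was added for 30 min before fluorescence was read.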

Assay [3] concerns the target Estrogen receptor (Homo sapiens) (UniProt P03372). As to the kind of experiment: qHTS assay to identify small molecule antagonists of the estrogen receptor alpha (ER-alpha) signaling pathway using the BG1 cell line in the presence of 0.1 nM 17-beta-estradiol (AID 1259244). Note: nearly all actives have a fitted effect of over 50% in size. A digest of the protocol:
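Luminescence after ONE-Glo (30 min, room temperature) measured ERE-luciferase activity in VM7Luc4E2 cells treated 22 h with compound and 0.1 nM final 17beta-estradiol as stimulator.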

Assay [4] is described as follows: qHTS assay to identify small molecule HDAC inhibitors (AID 1259364).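 Note: wild-type HCT-116 cells with endogenous class I/II HDAC activity; top concentration of the series differs between compounds; nearly all actives have a fitted effect of over 45% in size.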 A digest of the protocol:
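HCT-116 (wild type), 1,500 cells/well, overnight; compound 2 hr 37C 5% CO2; HDAC-Glo I/II reagent 30 min RT; luminescence readout.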

Assay [5] in a line: qHTS assay to identify small molecule HDAC inhibitors - cell viability counter screen (AID 1259365). Note: series mostly up to about 92 µM; nearly all actives have a fitted effect of over 50% in size. In short, it runs like this:
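Counter screen in wild-type HCT-116 cells: compounds dissolved in DMSO are pin-transferred onto overnight-plated cells and left 2hr at 37C. ATP-based CellTiter-Glo luminescence then measures viable cells.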

The nature of assay [6]: qHTS assay to identify small molecule agonists of the sonic hedgehog signaling (Shh) pathway - cell viability counter screen (AID 1259366). Note: nearly all actives have a fitted effect of over 50% in size. Note: potency is the fitted concentration of half-maximal effect. In short, it runs like this:
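Cells are plated at 2,000 per well and left 4hr at 37C, 5% CO2 before compound addition. After 23hr of treatment, CellTiter-Fluor reagent is added for 1hr at 37C and fluorescence is measured.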

Assay [7] can be described thus: qHTS assay to identify small molecule antagonists of the sonic hedgehog signaling (Shh) pathway - cell viability counter screen (AID 1259367). Note: nearly all actives have a fitted effect of over 55% in size. Note: potency is the fitted concentration of half-maximal effect. A digest of the protocol:
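CellTiter-Fluor signal in conditioned medium-stimulated 3T3 Gli1-Luc cells, 23 hr compound exposure, 37C.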

Assay [8] can be described thus: qHTS assay to identify small molecule agonists of the sonic hedgehog signaling (Shh) pathway (AID 1259368; calls by dose curve;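 note: NIH/3T3-derived 3T3Gli1-Luc cells carrying a stable Gli1-driven firefly luciferase reporter; series mostly up to about 92 µM; nearly all actives have a fitted effect of over 15% in size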). In short, it runs like this:
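Read-out: firefly luciferase luminescence from a Gli1 response element reporter stably integrated in NIH/3T3-derived 3T3Gli1-Luc cells, measured 30 min at room temperature after reagent addition. Compound exposure lasted 24 hr at 37 C, 5% CO2.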

Assay [9] in a line: qHTS assay to identify small molecule agonists of the androgen receptor (AR) signaling pathway in the presence of an antagonist - cell viability counter screen (AID 1259379).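 Note: MDA-kb2 human breast cancer cells carrying an MMTV luciferase reporter; series mostly up to about 92 µM; nearly all actives have a fitted effect of over 25% in size.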 In short, it runs like this: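 Viability counter screen: CellTiter-Fluor fluorescence, measured in the same wells as the luciferase read-out. MDA-kb2 cells, 3,000/well, with nilutamide at 3.0uM final and compounds at 15 concentrations, 16 hr at 37C, 0% CO2.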

Assay [10] can be described thus: qHTS assay to identify small molecule agonists of the estrogen receptor beta (ER-beta) signaling pathway - cell viability counter screen (AID 1259380). Note: nearly all actives have a fitted effect of over 30% in size. In short, it runs like this: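 Luminescence read-out (CellTiter-Glo, 30 min, room temp) taken in the same wells as the beta-lactamase reporter assay; ER-beta-UAS-bla HEK293T cells exposed to DMSO-dissolved compounds for 16 hr at 37C in 2% charcoal-stripped FBS medium.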

The nature of assay [11]: qHTS assay to identify small molecule antagonists of the estrogen receptor beta (ER-beta) signaling pathway - cell viability counter screen (AID 1259382).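 Note: HEK293T cells carrying ER-beta-UAS-bla reporter stimulated with estradiol; series mostly up to about 92 µM; nearly all actives have a fitted effect of over 55% in size.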 In short, it runs like this:
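Luminescent ATP read-out (CellTiter-Glo, 30 min, RT) taken in the same wells as the bla reporter assay. HEK293T ER-beta-UAS-bla cells in 2% charcoal-stripped FBS were exposed to compounds with 1nM E2 for 16 hr at 37C.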

Assay [12] can be described thus: qHTS assay to identify small molecule agonists or antagonists of the thyroid stimulating hormone receptor (TSHR) signaling pathway - wild type cell line counter screen (AID 1259384; calls by dose curve). In short, it runs like this:
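Counter screen in untransfected Hek293: compounds (15-point titration, triplicate) plus phosphodiesterase inhibitor Ro20-1724 added after 18 h plating; 30 min RT. Intracellular cAMP via competitive d2/cryptate immunoassay, 1 h incubation.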

The nature of assay [13]: qHTS assay to identify small molecule antagonists of the androgen receptor (AR) signaling pathway using the MDA cell line in the presence of 0.5 nM R1881 - cell viability counter screen (AID 1259242). Note: nearly all actives have a fitted effect of over 45% in size. In short, it runs like this: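 Live-cell protease fluorescence, CellTiter-Fluor, 30 min at 37C. Cells: MDA-kb2, 3,000/well, preincubated 5 hr. Compounds plus 0.5 nM R1881 final, 16 hr, 37C, 0% CO2.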

Assay [14] can be described thus: qHTS assay to identify small molecule antagonists of the sonic hedgehog signaling (Shh) pathway (AID 1259369; calls by dose curve; note: nearly all actives have a fitted effect of over 45% in size). In short, it runs like this:
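Luminescence readout: firefly Luc under Gli1 response element in 3T3Gli1-Luc cells (NIH/3T3 clone). Antagonist mode, stimulation by conditioned medium; compound exposure 24hr at 37 C, 5% CO2.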

Assay [15] is described as follows: qHTS assay to identify small molecule phospholipidosis (PLD) inducers (AID 1259344; active = well fitted curve in the direction sought with a large enough effect; an effect the other way counts as inactive or inconclusive). In short, it runs like this:
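Accumulated phospholipid, stained red by LipidTOX during 24 h compound treatment of HepG2 cells at 37 C, is quantified from images as pit number and intensity, normalised per cell using Hoechst-stained nuclei.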

Assay [16] has as its target Estrogen receptor (Homo sapiens) (UniProt P03372). Briefly: qHTS assay to identify small molecule agonists of the estrogen receptor alpha (ER-alpha) signaling pathway in the presence of an antagonist (AID 1259383; calls by dose curve; note: top concentration of the series differs between compounds; nearly all actives have a fitted effect of over 15% in size). A digest of the protocol: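 Luciferase luminescence (ONE-Glo, 30min at room temperature) measured in VM7Luc4E2 cells after 22hr compound exposure at 15 concentrations, with 10.0nM ICI-182,780 final present; cells express endogenous ER-alpha and carry four EREs upstream of luciferase.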

The target of assay [17] is Androgen receptor (Homo sapiens) (UniProt P10275). Briefly: qHTS assay to identify small molecule antagonists of the androgen receptor (AR) signaling pathway using the MDA cell line in the presence of 0.5 nM R1881 (AID 1259243). Note: nearly all actives have a fitted effect of over 50% in size. A digest of the protocol: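 MDA-kb2, MMTV-luc (AR/GR elements); 3,000 cells/well; cpd + 0.5 nM R1881 final; 16 hr 37C, 0% CO2; ONE-Glo 30 min RT; luminescence.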

Assay [18] addresses Estrogen receptor beta (Homo sapiens) (UniProt Q92731). As to the kind of experiment: qHTS assay to identify small molecule agonists of the estrogen receptor beta (ER-beta) signaling pathway (AID 1259377; active = well fitted activation curve with a large enough effect in the signal ratio in the repeat runs, not every such curve was filed as active; the % refers to the signal ratio). In short, it runs like this: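 Agonist mode cell assay in GripTite HEK293T cells expressing an ER-beta fusion that drives beta-lactamase from an Upstream Activator Sequence; 16 hr compound exposure at 37C, then 2 h LiveBLAzer B/G FRET substrate at room temperature, fluorescence read-out.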

In assay [19] the target is Androgen receptor (Homo sapiens) (UniProt P10275). As to the kind of experiment: qHTS assay to identify small molecule agonists of the androgen receptor (AR) signaling pathway in the presence of an antagonist (AID 1259381; calls by dose curve; note: nearly all actives have a fitted effect of over 15% in size; note: potency is the fitted concentration of half-maximal effect). In short, it runs like this:
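Luciferase read-out (ONE-Glo, 30min room temperature) in MDA-kb2 MMTV-reporter cells; agonist mode run in presence of AR antagonist nilutamide, 3.0uM final. Compounds tested as 15-point series, 16hr exposure at 37C, 0% CO2.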

For assay [20], the target named is Estrogen receptor beta (Homo sapiens) (UniProt Q92731). As to the kind of experiment: qHTS assay to identify small molecule antagonists of the estrogen receptor beta (ER-beta) signaling pathway (AID 1259378; active = well fitted inhibition curve with a large enough effect in the signal ratio in the repeat runs, not every such curve was filed as active; the % refers to the signal ratio). A digest of the protocol: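 Antagonist mode: compounds added to beta-lactamase reporter HEK293T ER-beta-UAS cells stimulated with E2 (1nM final), 16 hr at 37C. LiveBLAzer B/G FRET substrate, 2 hours room temperature, fluorescence read-out.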
Chain of Estrogen receptor beta (Homo sapiens) (Q92731 whole entry, looked up, the tested form may be a part): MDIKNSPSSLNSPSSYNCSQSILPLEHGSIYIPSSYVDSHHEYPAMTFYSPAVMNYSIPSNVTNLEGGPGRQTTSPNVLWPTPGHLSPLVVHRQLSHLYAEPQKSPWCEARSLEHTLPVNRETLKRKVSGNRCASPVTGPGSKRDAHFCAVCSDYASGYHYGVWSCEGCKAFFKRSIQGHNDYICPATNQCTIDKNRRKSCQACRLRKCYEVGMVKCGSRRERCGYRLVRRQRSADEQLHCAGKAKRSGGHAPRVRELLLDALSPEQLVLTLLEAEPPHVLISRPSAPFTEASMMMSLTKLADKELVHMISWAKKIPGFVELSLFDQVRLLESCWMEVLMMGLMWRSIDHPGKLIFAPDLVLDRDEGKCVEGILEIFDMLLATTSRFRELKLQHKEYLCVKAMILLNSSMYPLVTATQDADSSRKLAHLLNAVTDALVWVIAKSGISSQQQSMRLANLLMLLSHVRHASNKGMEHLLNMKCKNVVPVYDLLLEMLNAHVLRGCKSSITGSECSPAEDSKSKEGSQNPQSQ

Chain of Estrogen receptor (Homo sapiens) (P03372 whole entry, looked up): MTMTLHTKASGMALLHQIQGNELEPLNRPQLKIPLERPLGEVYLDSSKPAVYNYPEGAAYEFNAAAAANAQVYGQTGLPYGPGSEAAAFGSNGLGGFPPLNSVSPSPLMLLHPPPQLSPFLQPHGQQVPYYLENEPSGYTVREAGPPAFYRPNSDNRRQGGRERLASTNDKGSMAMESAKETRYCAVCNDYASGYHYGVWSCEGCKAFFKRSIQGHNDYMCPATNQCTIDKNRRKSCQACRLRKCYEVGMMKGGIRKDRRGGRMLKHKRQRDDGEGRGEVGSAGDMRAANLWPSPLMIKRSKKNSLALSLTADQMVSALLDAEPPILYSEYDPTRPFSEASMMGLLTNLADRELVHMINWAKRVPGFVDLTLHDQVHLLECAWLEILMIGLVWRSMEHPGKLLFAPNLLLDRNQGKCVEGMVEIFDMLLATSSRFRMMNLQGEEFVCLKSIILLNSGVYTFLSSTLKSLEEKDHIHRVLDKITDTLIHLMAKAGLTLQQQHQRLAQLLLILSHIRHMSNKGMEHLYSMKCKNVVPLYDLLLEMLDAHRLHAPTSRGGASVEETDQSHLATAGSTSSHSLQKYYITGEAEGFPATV
Chain of Androgen receptor (Homo sapiens) (P10275 whole entry, looked up): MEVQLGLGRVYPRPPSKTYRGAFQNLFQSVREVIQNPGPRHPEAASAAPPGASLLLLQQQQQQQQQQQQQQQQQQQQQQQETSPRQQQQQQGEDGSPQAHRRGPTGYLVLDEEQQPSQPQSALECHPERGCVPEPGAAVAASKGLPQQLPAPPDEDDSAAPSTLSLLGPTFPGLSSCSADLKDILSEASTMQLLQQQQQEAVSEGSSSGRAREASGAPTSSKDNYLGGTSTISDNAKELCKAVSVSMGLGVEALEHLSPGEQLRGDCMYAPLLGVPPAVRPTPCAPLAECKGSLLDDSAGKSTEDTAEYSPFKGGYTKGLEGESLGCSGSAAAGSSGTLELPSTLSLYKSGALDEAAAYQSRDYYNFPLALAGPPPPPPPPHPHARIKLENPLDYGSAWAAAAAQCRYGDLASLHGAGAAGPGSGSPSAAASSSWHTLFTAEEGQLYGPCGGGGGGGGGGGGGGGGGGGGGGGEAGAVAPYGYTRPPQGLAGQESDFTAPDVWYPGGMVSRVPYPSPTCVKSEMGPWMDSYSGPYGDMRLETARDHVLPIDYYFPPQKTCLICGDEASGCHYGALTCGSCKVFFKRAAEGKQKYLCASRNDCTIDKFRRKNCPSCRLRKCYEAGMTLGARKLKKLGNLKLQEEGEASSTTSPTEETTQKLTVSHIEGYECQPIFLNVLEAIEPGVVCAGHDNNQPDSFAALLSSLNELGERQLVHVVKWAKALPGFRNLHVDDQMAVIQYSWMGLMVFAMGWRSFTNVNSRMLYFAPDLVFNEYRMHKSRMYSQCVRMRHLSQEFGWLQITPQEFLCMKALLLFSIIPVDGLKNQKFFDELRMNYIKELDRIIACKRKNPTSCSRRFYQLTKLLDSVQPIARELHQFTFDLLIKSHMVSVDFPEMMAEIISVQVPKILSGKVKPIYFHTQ

On to `CC1(C)S[C@@H]2[C@H](NC(=O)COc3ccccc3)C(=O)N2[C@H]1C(=O)O`, for which the outcome in [1], in [5], in assay [8], in assay [11] and in [12] was inactive. The Potency result in assay [2], in assay [3], in assay [4], in [6], in [7] and in assay [9] was “inactive” each time. The Potency entry in assay [10] is “inactive”.

On to `O=C(O)CCCCCCCCC(=O)O`, for which the result in assay [1], in assay [5], in [8], in assay [11] and in assay [12] was inactive. Besides, the Potency entry in assay [2], in assay [13], in [4], in assay [6], in assay [7] and in assay [14] was “inactive” throughout. The Potency result in assay [9] and in [10] was “inactive” each time.

Regarding `CNC(=O)Oc1ccc2c(c1)[C@]1(C)CCN(C)[C@@H]1N2C`, the outcome in [1], in assay [15], in assay [5], in [8], in assay [11] and in [12] was inactive. Further, the Potency entry in assay [2], in assay [3], in assay [4], in assay [6], in [7] and in [9] was “inactive” in each case. Besides, the Potency result in assay [10] and in [16] was “inactive” each time.

As for `CC(=O)OCc1ccccc1`, the outcome in assay [1], in assay [5], in assay [8], in [11] and in [12] was inactive. The Potency result in [2], in [17], in assay [3], in assay [4], in assay [6] and in assay [7] was “inactive” each time. The Potency entry in assay [14], in assay [18], in [9], in assay [10] and in [19] was “inactive” each time.

As to `CCOCCOCCOCCO`, the compound was called inactive in assay [1], in [5], in assay [8], in assay [11] and in assay [12]. For the same compound, the Potency result in assay [2], in [13], in assay [4], in [6], in assay [7] and in assay [14] was “inactive” in each case. Moreover, the Potency entry in assay [18], in assay [9] and in assay [10] was “inactive” in each case.

In the case of `OCc1ccccc1`, the compound was classed as inactive in assay [1], in assay [15], in assay [5], in assay [8], in [11] and in [12]. Also, the Potency result in assay [2], in [17], in [3], in assay [4], in [6] and in [7] was “inactive” throughout. Moreover, the Potency entry in assay [14], in assay [18], in assay [20], in [9], in [10] and in assay [19] was “inactive” throughout.

For `C[C@]12CCC(=O)C=C1CC[C@@H]1[C@@H]2[C@@H](O)C[C@@]2(C)[C@H]1CC[C@]2(O)C(=O)CO`, the call in [1], in assay [15], in [5], in assay [8], in assay [11] and in assay [12] was inactive. For the same compound, the Potency entry in assay [13], in [17], in assay [4], in [6], in assay [7] and in [14] was “inactive” in each case. The Potency result in assay [18], in [9] and in assay [10] was “inactive” in each case. In addition, the Potency in assay [19] was 246 nM (active) and 150 nM (active).

On to `O=C(O)Cn1c(=O)n(Cc2ccc(Br)cc2F)c(=O)c2ccc(Cl)cc21`, for which the compound was classed as inactive in [1], in assay [5], in [8], in assay [11] and in assay [12]. The Potency result in assay [13], in assay [17], in [3], in assay [4], in assay [14] and in assay [18] was “inactive” in each case. For the same compound, the Potency entry in assay [9], in assay [10] and in assay [19] was “inactive” throughout. For the same compound, the Potency in assay [6] was 27.3 µM (active); in [7], 21.7 µM (active).

For `CC(O)CC(C)(C)O` (centres undefined), the compound was classed as inactive in assay [1], in [5], in assay [8] and in assay [11]. In addition, the Potency result in assay [2], in [13], in assay [4], in assay [6], in assay [7] and in [14] was “inactive” each time. The Potency entry in assay [9] and in assay [10] was “inactive” in each case.

Turning to `CCCCCCCCCCN`, the compound was called inactive in assay [1], in assay [5], in assay [8], in assay [11] and in assay [12]. In addition, the Potency result in assay [2], in assay [4], in assay [6], in assay [7], in assay [18] and in assay [20] was “inactive” each time. Moreover, the Potency result in assay [9] and in assay [10] was “inactive” each time.
